# Data taken from PubChem BioAssay (NCATS).
# Results filed as inconclusive are left out. A call without a number means that no potency is given here. Unmarked numbers belong to inactive results. Activity calls are given as the source filed them. The call rests on the fitted dose curve; in most records, active means well fitted inhibition curve with a large enough effect; inconclusive means small, poorly fitted or top-dose-only effect; inactive means flat fitted curve, though single readings scatter. *1 amine or outer side, *2 acyl side, *3 side chain or, on linkers, in order; H or OH if unused. Where a SMILES comes first, the peptide text is derived from it. Bridges are numbered along the chain shown (N, C = ends). X6 = O=C(CCC[*:2])[*:1]
# Target: Glutathione peroxidase 1 (Homo sapiens) (UniProt P07203)
# Test: Primary qHTS Assay for Inhibitors of Recombinant Selenoprotein Glutathione Peroxidase 1 (GPX1) (AID 1845191); further: nearly all actives have a fitted effect of over 65% in size
# Conditions: recombinant GPX1, GR-coupled NADPH fluorescence, 15 min; series mostly up to 48.8 µM
# Procedure, shortened: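 GR-coupled readout: NADPH consumption tracked by fluorescence, ex 340/em 450 nm, at t=0 and after 15 min at RT. Final mix 10 nM GPX1, 1 mM GSH, 0.5 mM CHP, 0.5 mM NADPH, 100 nM GR, 0.01% BSA, following 30 min enzyme–compound preincubation.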
# Chain of Glutathione peroxidase 1 (Homo sapiens) (P07203 whole entry, looked up): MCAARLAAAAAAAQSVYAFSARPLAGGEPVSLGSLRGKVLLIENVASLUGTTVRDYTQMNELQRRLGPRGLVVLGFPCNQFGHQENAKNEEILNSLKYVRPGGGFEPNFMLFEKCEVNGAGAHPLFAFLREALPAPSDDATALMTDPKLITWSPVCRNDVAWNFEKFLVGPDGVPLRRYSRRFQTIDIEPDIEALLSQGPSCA
Structure (SMILES),Potency,"activity, negative = inhibition"
N[C@H]1C[C@H]1c1ccc(-c2cccc(O)c2)cc1,inactive,–
CC(C)NC[C@H](O)COc1ccc(CCOCC2CC2)cc1,inactive,–
NCc1ccc(OCCCc2sc(-c3ccc4c(c3)/C(=N/Nc3nc5ccccc5s3)CCC4)nc2C(=O)O)cc1,inactive,–
COc1cc(N2CCC(N(C)C)CC2)ccc1Nc1ncc(Cl)c(Nc2ccccc2P(C)(C)=O)n1,inactive,–
CC1(C)CCC(C)(C)c2cc([C@@H](O)C(=O)Nc3ccc(C(=O)O)cc3F)ccc21,inactive,–
CCOc1nc2cccc(C(=O)OCc3oc(=O)oc3C)c2n1Cc1ccc(-c2ccccc2-c2noc(O)n2)cc1,inactive,–
COc1cc(/C=C/C(=O)O[C@H]2[C@H](O)[C@@H](CO)O[C@@]2(CO)O[C@H]2O[C@H](COC(=O)c3ccc(O)cc3)[C@@H](O)[C@H](O)[C@H]2O)cc(OC)c1OC,inactive,–
O=C1NC(=Nc2ccccc2F)S/C1=C\c1ccc(C(=O)O)cc1,inactive,–
CC1(C)CC[C@]2(C(=O)O)CC[C@]3(C)C(=CCC4[C@@]5(C)CC[C@H](O[C@@H]6O[C@H](C(=O)O)[C@@H](O)[C@H](O)[C@H]6O)C(C)(CO)C5CC[C@]43C)C2C1 (some centres not stated),inactive,–
CC12CCC3C(C)(C)C(O)CCC3(C)C1Cc1c(oc(C(=O)O)cc1=O)O2 (configuration not stated),inactive,–
CC1=C(C)C(=O)OC(C(C)C2C(O)CC3C4C5OC5C5(O)CC(OC6OC(CO)C(O)C(O)C6O)CC(O)C5(C)C4CCC32C)C1 (configuration not stated),inactive,–
COc1cc(COC2OC(CO)C(O)C(O)C2O)cc(OC)c1O (configuration not stated),inactive,–
O=C(c1ccc(C#Cc2cccc(F)c2)cn1)N1CC2CC2C1 (configuration not stated),inactive,–
Nc1ccn([C@@H]2C(F)=C(CO)[C@@H](O)[C@H]2O)c(=O)n1,inactive,–
CC[C@H]1OC(=O)C[C@@H](O)[C@H](C)[C@@H](O[C@@H]2O[C@H](C)[C@@H](O)[C@H](N(C)C)[C@H]2O)[C@@H](CCN2C[C@H](C)C[C@H](C)C2)C[C@@H](C)C(=O)/C=C/C(C)=C/[C@@H]1CO[C@@H]1O[C@H](C)[C@@H](O)[C@@H](OC)[C@H]1OC,inactive,–
CC1(C)C[C@H]2C3=CCC4[C@@]5(C)CC[C@H](O[C@H]6O[C@H](C(=O)O)[C@@H](O)[C@H](O)[C@H]6O[C@H]6O[C@H](CO)[C@@H](O)[C@H](O)[C@H]6O[C@@H]6O[C@H](CO)[C@@H](O)[C@H](O)[C@H]6O)[C@](C)(CO)C5CC[C@@]4(C)[C@]3(C)CC[C@@]2(C)[C@H](O[C@@H]2OC[C@H](O)[C@H](OC3O[C@H](CO)[C@@H](O)[C@H](O)[C@H]3O)[C@H]2O)[C@@H]1O (some centres not stated),–,0.367% [at 9.52 µM]
Cc1cc(O)cc(Oc2cc(C)c(C(=O)O)c(O)c2)c1,inactive,–
COC(=O)[C@H](OC(C)=O)[C@H]1C(C)(C)C(=O)[C@H]2CC3=C4CC(=O)O[C@@H](c5ccoc5)[C@]4(C)CCC3[C@@]1(C)C2=O (some centres not stated),inactive,–
C=C1CC[C@@H]2[C@](C)(CO[C@@H]3O[C@H](CO)[C@@H](O)[C@H](O)[C@H]3O)CCC[C@@]2(C)[C@@H]1CCC1=CCOC1=O,inactive,–
O=C1C[C@@H](c2ccc(O)cc2)Oc2cc(O)ccc21,inactive,–
N[C@@H](CC(=O)N1CCn2c(nnc2C(F)(F)F)C1)Cc1[nH]nc2c(F)c(F)ccc12,inactive,–
C[C@]1(OC(=O)/C=C/c2ccccc2)C[C@H](O)[C@]2(O)C=CO[C@@H](O[C@@H]3O[C@H](CO)[C@@H](O)[C@H](O)[C@H]3O)C12 (some centres not stated),inactive,–
CO[C@@H]1CC[C@H](OC[C@]2(COC(=O)c3ccc(C)[nH]3)[C@H](OC(C)=O)CC[C@@]3(C)[C@@H]4CC=C(C)[C@@H](C5=C(O)C(=O)OC5O)[C@]4(C)CC[C@@H]32)O[C@H]1C (some centres not stated),inactive,–
CC(C)c1cc2c(c(O)c1O[C@@H]1O[C@H](CO)[C@@H](O)[C@H](O)[C@H]1O)CC1(O)CCC(O)C(C)(C)C1CC2 (some centres not stated),inactive,–
O=C(O)c1ccc(CCCc2ccc(OCCc3ccc(F)cc3)cc2)o1,inactive,–
CC[C@H](C)[C@@H]1NC(=O)[C@H](Cc2ccc(OC)cc2)NC(=O)CCCSC[C@@H](C(=O)N2CCC[C@H]2C(=O)N[C@@H](CC(C)C)C(=O)NCC(N)=O)NC(=O)[C@H](CC(N)=O)NC(=O)[C@H](CCC(N)=O)NC1=O (Y(Me)IQNCPLG-NH2; linker N-5 via X6),inactive,–
CC1(CO)CC2C(O)C(=O)C3(CO)CC3(C)C2C1 (configuration not stated),inactive,–
